# Data published in PubChem BioAssay.
# Calls of active or inactive are those of the source. Unless noted, no rule for the calls is given here.
# Key:
# [1] = A549 cell viability effects, profiling panel, calcein-AM fluorescence, 48 h, basal (AID 1162); details: higher = more signal; also: test concentration not given here
# [2] = adipocyte viability effects, profiling panel, cell-based, 3T3-L1 adipocytes, calcein-AM fluorescence, 48 h, basal (AID 1163); details: 3T3-L1 adipocytes viability, higher = more signal; also: test concentration not given here
# [3] = HepG2 cell viability effects, profiling panel, calcein-AM fluorescence, 48 h, basal (AID 1164); details: higher = more signal; also: test concentration not given here
# [4] = MM1S cell viability effects, profiling panel, calcein-AM fluorescence, 48 h, basal (AID 1165); details: higher = more signal;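 also: viability of MM1S multiple myeloma cells under basal unstimulated conditions; test concentration not given here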
# [5] = basal RPMI8226 viability, no added stimulus, profiling panel, cell-based, calcein-AM fluorescence, 48 h, PK04 Diversity Set (AID 1166); details: RPMI8226 myeloma viability, higher = more signal;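 also: cells grown under basal conditions without added stimulus; test concentration not given here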
# [6] = basal HepG2 mitochondrial membrane potential changes, profiling panel, cell-based, JC-1 fluorescence, 24 h, 100 nL compound (AID 1167); details: higher = more signal; also: test concentration not given here
# [7] = basal 3T3-L1 adipocyte mitochondrial potential changes, profiling panel, cell-based, JC-1 fluorescence, 3T3-L1 adipocytes, 24 h, 100 nL compound (AID 1168); details: JC-1 mitochondrial fluorescence, higher = more signal, called active from +8 up or from −8 down; also: test concentration not given here
# [8] = basal RPMI8226 mitochondrial membrane potential changes, profiling panel, cell-based, JC-1 fluorescence, 24 h, 100 nL compound (AID 1169); details: RPMI8226 myeloma, JC-1 mitochondrial potential fluorescence, higher = more signal; also: test concentration not given here
# [9] = basal MM1S mitochondrial membrane potential changes, profiling panel, cell-based, JC-1 fluorescence, 24 h, 100 nL compound (AID 1170); details: higher = more signal; also: test concentration not given here
# [10] = A549 lung cancer cell viability effects, profiling panel, resazurin fluorescence, 24 h, PK04 Diversity Set (AID 1171); details: higher = more signal, called active from +8 up or from −8 down; also: test concentration not given here
# [11] = HepG2 liver cancer cell viability effects, profiling panel, resazurin fluorescence, 24 h, PK04 Diversity Set (AID 1172); details: higher = more signal; also: test concentration not given here
# [12] = basal S. cerevisiae growth modulation, no modifier, primary screen, OD600, strain BY4716, 24 h, basal condition (AID 1173); details: OD600, 24 h, higher = more signal, called active from +8 up or from −8 down
# [13] = MM1S myeloma cell viability, profiling panel, resazurin fluorescence, basal, 24 h, PK04 Diversity Set (AID 1174); details: higher = more signal, called active from +8 up or from −8 down;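 also: MM1S multiple myeloma cell line; test concentration not given here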
# [14] = biological target: Dihydroorotate dehydrogenase (quinone), mitochondrial (Plasmodium falciparum (isolate 3D7)) (UniProt Q08210); test: PfDHODH enzyme inhibitors, primary screen, biochemical, C-terminal His tag, absorbance 600 nm (AID 1175); details: DCIP absorbance 600 nm, higher = more signal, called active from +8 up or from −8 down;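 also: recombinant parasite enzyme with a five histidine tag at its C terminus; test concentration not given here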
# Chain of Dihydroorotate dehydrogenase (quinone), mitochondrial (Plasmodium falciparum (isolate 3D7)) (Q08210 whole entry, looked up): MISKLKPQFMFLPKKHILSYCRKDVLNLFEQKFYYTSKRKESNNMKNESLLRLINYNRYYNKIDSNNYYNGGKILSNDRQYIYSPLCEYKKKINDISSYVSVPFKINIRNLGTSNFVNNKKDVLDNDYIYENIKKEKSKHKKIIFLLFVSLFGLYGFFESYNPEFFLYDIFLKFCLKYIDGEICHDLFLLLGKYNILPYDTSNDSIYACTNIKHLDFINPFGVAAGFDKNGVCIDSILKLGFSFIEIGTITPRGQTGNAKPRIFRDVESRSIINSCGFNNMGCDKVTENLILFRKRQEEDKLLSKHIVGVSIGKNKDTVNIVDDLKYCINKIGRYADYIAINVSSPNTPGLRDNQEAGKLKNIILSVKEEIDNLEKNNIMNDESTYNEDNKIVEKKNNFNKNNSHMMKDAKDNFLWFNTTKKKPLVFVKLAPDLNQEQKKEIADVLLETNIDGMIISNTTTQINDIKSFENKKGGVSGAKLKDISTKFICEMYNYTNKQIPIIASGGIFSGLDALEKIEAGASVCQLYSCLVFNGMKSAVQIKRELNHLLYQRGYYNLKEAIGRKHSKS
# [15] = P. aeruginosa biofilm formation inhibitors, primary screen, strain PAO1, LB-PBS medium, absorbance 600 nm (AID 1176); also: test concentration not given here; details: P. aeruginosa PAO1 growth/biofilm, A600, 12 h; higher = more signal
# [16] = S. cerevisiae RM11-1a growth modifiers, primary screen, strain RM11-1a, OD600, basal, 24 h (AID 1177); details: OD600, 24 h, higher = more signal, called active from +8 up or from −8 down;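 also: cultures grown under basal conditions with no added stressor; test concentration not given here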
# [17] = E. coli acrAB mutant growth effects, primary screen, E. coli filamentation inducers, strain DRC39, OD650, 24 h (AID 1178); details: higher = more signal, called active from +8 up or from −8 down;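 also: growth measured as culture turbidity by optical density at 650 nm; test concentration not given here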
# [18] = E. coli acrAB mutant growth effects, primary screen, E. coli filamentation inducers, strain DRC39, OD650, 48 h (AID 1179);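 also: screen aims at cell division blockers that make cells filament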; details: E. coli DRC39 delta-acrAB growth, higher = more signal, called active from +8 up or from −8 down
# [19] = RPMI8226 myeloma cell viability, profiling panel, resazurin fluorescence, basal, 24 h, PK04 Diversity Set (AID 1180); details: higher = more signal;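 also: RPMI8826 multiple myeloma cell line at 5000 cells per well; test concentration not given here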
# [20] = biological target: E3 ubiquitin-protein ligase XIAP (Homo sapiens) (UniProt P98170); test: XIAP binders, primary screen, biophysical, small-molecule microarray, fluorescence 635 nm (AID 1181); details: small-molecule microarray binding, higher = more signal;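 also: score merges 667 nm emission and signal to noise over triplicate slides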
# Chain of E3 ubiquitin-protein ligase XIAP (Homo sapiens) (P98170 whole entry, looked up): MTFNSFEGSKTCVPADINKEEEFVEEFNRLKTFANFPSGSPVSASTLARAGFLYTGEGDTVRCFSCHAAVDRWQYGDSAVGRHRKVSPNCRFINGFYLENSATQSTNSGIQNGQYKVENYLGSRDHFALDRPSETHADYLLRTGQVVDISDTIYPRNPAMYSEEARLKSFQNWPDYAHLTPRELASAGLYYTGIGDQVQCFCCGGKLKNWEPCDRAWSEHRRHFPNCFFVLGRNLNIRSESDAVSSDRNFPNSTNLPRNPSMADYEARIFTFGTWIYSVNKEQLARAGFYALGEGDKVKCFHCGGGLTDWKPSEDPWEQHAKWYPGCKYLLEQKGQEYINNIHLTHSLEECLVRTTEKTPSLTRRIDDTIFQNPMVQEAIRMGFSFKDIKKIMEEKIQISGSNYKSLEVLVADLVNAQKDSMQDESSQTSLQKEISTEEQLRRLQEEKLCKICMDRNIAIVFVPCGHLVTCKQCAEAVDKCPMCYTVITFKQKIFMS
SMILES,z-score [1],z-score [2],z-score [3],z-score [4],z-score [5],z-score [6],z-score [7],z-score [8],z-score [9],z-score [10],z-score [11],z-score [12],z-score [13],composite z-score [14],z-score [15],z-score [16],z-score [17],z-score [18],z-score [19],composite z-score [20]
O=C1[C@H]2[C@H]3[C@H](O)[C@H](O)CC(=NOCc4ccccc4)[C@@H]3CC[C@H]2C(=O)N1c1ccc(F)cc1F,0.504,-0.23,0.688,0.635,1.13,1.51,-0.371 (inactive),-0.261,-1.57,-1.03 (inactive),0.0979,-0.584 (inactive),0.253 (inactive),-1.42 (inactive),0.86 (inactive),-2.15 (inactive),-0.018 (inactive),-0.714 (inactive),-1.19,-0.0563
O=C1[C@H]2[C@H]3[C@H](O)[C@H](O)CC(=NOC[C@@H](O)COCc4ccco4)[C@H]3CC[C@H]2C(=O)N1c1ccc(F)cc1F,1.1,1.06,-0.0367,0.621,-0.478,0.501,-0.162 (inactive),-0.117,-1.68,0.224 (inactive),0.474,-1.89 (inactive),0.988 (inactive),-2.54 (inactive),1.18 (inactive),-3.71 (inactive),-0.311 (inactive),-1.22 (inactive),-0.374,-0.446
O=C1[C@H]2[C@H]3[C@H](O)[C@H](O)CC(=NO[C@@H]4O[C@H](CO)[C@@H](O)[C@H](O)[C@H]4O)[C@H]3CC[C@H]2C(=O)N1c1cccc(Oc2ccccc2)c1,-0.0287,-0.171,-0.733,0.411,-0.782,0.629,-0.235 (inactive),0.142,-0.827,1.08 (inactive),0.648,0.439 (inactive),-0.0137 (inactive),0.0087 (inactive),-0.708 (inactive),-0.929 (inactive),-0.0313 (inactive),-0.49 (inactive),0.394,-0.0773
O=C1[C@H]2[C@H]3[C@H](O)[C@H](O)CC(=NOC[C@@H](O)COCc4ccco4)[C@H]3CC[C@H]2C(=O)N1Cc1ccccc1,0.172,0.194,-1.46,0.455,-2.06,0.176,-0.161 (inactive),0.714,-0.441,0.968 (inactive),1.57,-1.34 (inactive),0.737 (inactive),-0.336 (inactive),0.377 (inactive),-1.36 (inactive),-0.194 (inactive),-0.22 (inactive),1.1,-0.0749
CO[C@H]1COC(=O)CC=C[C@@H](C)[C@H](OC)COC(=O)[C@@H]2CCCN2C(=O)CC=C[C@@H]1C,0.976,0.308,-0.259,0.491,-0.394,0.0843,-0.0391 (inactive),-0.83,1.22,0.572 (inactive),0.251,-1.87 (inactive),0.616 (inactive),0.52 (inactive),-0.638 (inactive),-0.055 (inactive),0.601 (inactive),0.53 (inactive),0.136,0.196
COc1cccc([C@@H]2Oc3ccc(OC)cc3C(=O)[C@H]2O)c1,0.0549,0.856,-2.24,-2.89,-2.25,-2.31,-0.0174 (inactive),1.04,-0.27,-0.214 (inactive),0.115,-8.27 (active),0.0409 (inactive),-2.73 (inactive),-0.364 (inactive),-0.55 (inactive),-1.47 (inactive),-2.37 (inactive),0.329,-0.0773
CO[C@H]1COC(=O)[C@H](C)NC(=O)[C@@H](C)COC(=O)[C@H]2CCCN2C(=O)CC=C[C@H]1C,-0.622,-0.321,-0.0694,-0.151,0.353,0.132,-0.658 (inactive),-0.0639,-1.01,-0.463 (inactive),-0.384,-0.739 (inactive),0.0177 (inactive),-2.21 (inactive),-0.655 (inactive),-0.382 (inactive),0.491 (inactive),0.206 (inactive),-0.65,-0.354
CCN1C(=O)[C@H]2[C@H]3[C@H](O)[C@H](O)CC(=NOCC(C)C)[C@@H]3CC[C@H]2C1=O,-0.556,-0.0239,-0.308,-0.181,0.922,-0.501,-0.769 (inactive),0.788,0.0483,-0.0226 (inactive),0.424,-0.18 (inactive),-0.243 (inactive),-0.423 (inactive),0.99 (inactive),-0.589 (inactive),-0.556 (inactive),-1.86 (inactive),0.279,-0.0696
CCOC(=O)NN=C1C[C@@H](O)[C@@H](O)[C@@H]2[C@@H]3C(=O)N(C(C)(C)C)C(=O)[C@@H]3CC[C@H]12,0.338,-0.666,1.34,0.469,0.541,0.361,0.314 (inactive),-0.252,-1.59,-0.974 (inactive),-1.46,-0.962 (inactive),-0.4 (inactive),-0.397 (inactive),0.434 (inactive),0.179 (inactive),0.408 (inactive),0.72 (inactive),-0.226,-0.246
CC[C@@H](c1ccccc1)n1c(=O)n2n(c1=O)[C@H]1[C@H](O)[C@@H]3O[C@@H]3C(=O)[C@H]1CC2,-0.0457,1.16,-0.481,-3.07,-2.84,-0.914,-0.491 (inactive),-0.924,-1.72,-0.565 (inactive),-0.797,-1.57 (inactive),-2.15 (inactive),0.807 (inactive),-0.626 (inactive),-0.552 (inactive),0.285 (inactive),0.216 (inactive),-2.04,0.0641
CCOC(=O)[C@H](Cc1ccccc1)NC(=O)OC1CC(CCC2CC(CC)=NO2)OC2(CCCC(COC(=O)NCCC(C)C)O2)C1 (stereo not given in full),-0.0093,-1.14,-1.1,-3.44,-3.72,-0.0294,0.513 (inactive),-0.462,-1.22,0.453 (inactive),0.239,0.633 (inactive),0.264 (inactive),-0.133 (inactive),0.226 (inactive),0.136 (inactive),0.347 (inactive),0.205 (inactive),0.65,-0.22
CCOC(=O)[C@H](CC(C)C)NC(=O)CCC1CC(OC(=O)NCc2cccc3ccccc23)CC2(CCCC(COC(=O)NCCOC)O2)O1 (stereo not given in full),2.3,0.217,0.442,-0.441,0.643,1.01,-0.356 (inactive),-0.198,-0.834,0.781 (inactive),-0.0621,-2.14 (inactive),1.35 (inactive),-0.531 (inactive),0.226 (inactive),-1.73 (inactive),0.521 (inactive),-0.0291 (inactive),0.986,0.0589
COC(=O)[C@@H]1CC[C@@H](C)[C@H](c2ccc(Br)cc2)N1,0.376,0.931,0.232,-0.749,0.628,0.307,-0.00943 (inactive),0.273,1.23,0.316 (inactive),0.0869,-0.176 (inactive),-0.0484 (inactive),-0.275 (inactive),0.766 (inactive),-0.0446 (inactive),-0.234 (inactive),-0.0612 (inactive),0.429,0.0548
CC(CCC(=O)OC[C@H]1O[C@H](C#Cc2ccccc2)C=C[C@@H]1Oc1ccc(C)cc1)=NO[C@H](C)c1cn([C@H](CO)Cc2ccccc2)nn1,0.122,-0.643,-0.34,-3.06,-3.97,0.0151,-1.08 (inactive),-0.712,-0.547,0.804 (inactive),0.151,0.815 (inactive),-0.0044 (inactive),1.1 (inactive),0.463 (inactive),1.78 (inactive),0.348 (inactive),-0.0348 (inactive),0.274,0.0191
CC(=O)OC[C@H]1O[C@@H](ON=C(C)CCN2CCCc3nc(C)c(C)cc32)[C@H](OC(C)=O)[C@@H](OC(C)=O)[C@@H]1OC(C)=O,-0.984,0.191,-0.563,-1.05,-2.45,-0.0457,0.553 (inactive),-0.572,-0.903,0.0264 (inactive),-0.288,0.131 (inactive),0.188 (inactive),-2.04 (inactive),-0.503 (inactive),-0.45 (inactive),-0.925 (inactive),-1.26 (inactive),0.529,-0.138
COC(=O)CC=C[C@@H](C)[C@@H](C=NOC(C)CN1CCCc2nc(C)c(C)cc21)OC (stereo not given in full),0.756,-0.274,0.125,0.0457,0.142,-0.16,0.111 (inactive),-0.194,-0.259,-0.399 (inactive),-0.412,0.0692 (inactive),0.141 (inactive),-0.781 (inactive),-0.537 (inactive),-0.151 (inactive),-0.222 (inactive),-0.0403 (inactive),-1.26,0.137
CC(CCN1CCCCc2nc(C)c(C)cc21)=NOC[C@@H](O)COCc1ccco1,0.224,0.0279,-0.437,0.0805,-1.05,-1.43,-1.47 (inactive),0.854,-0.797,-0.701 (inactive),-0.862,-0.0954 (inactive),-0.399 (inactive),-0.441 (inactive),-0.16 (inactive),0.0681 (inactive),-0.0051 (inactive),0.562 (inactive),-0.688,0.0251
CCOC(=O)[C@H](Cc1ccccc1)NC(=O)CCC1CC(OC(=O)NCc2cccc3ccccc23)CC2(CCCC(COC(=O)NCc3ccccc3)O2)O1 (stereo not given in full),0.143,0.919,-1.03,0.418,-0.653,1.12,-0.39 (inactive),-0.839,-1.18,0.682 (inactive),0.466,-2.55 (inactive),1.12 (inactive),-2.79 (inactive),0.709 (inactive),-2.62 (inactive),-0.964 (inactive),-1.23 (inactive),1.03,0.171
